Calls of active or inactive are those of the source.

Our source for the z-score and composite z-score values is PubChem BioAssay.

The nature of experiment [1]: optical density shifts of acrAB sulA E. coli – strain DRC41, OD650, 48 h, E. coli filamentation inducer project, primary screen (AID 1152).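 Further: E. coli MC1000 strain DRC41 lacking acrAB efflux pump and sulA.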 The following applies: higher = more signal, called active from +8 up or from −8 down.
Experiment [2] is described as follows: probe aLefty1 binding on compound microarray – biochemical, small-molecule microarray, 635/667 nm fluorescence, primary screen (AID 1153).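 Further: score merges spot fluorescence with signal-to-noise ratio from the scanned slide images.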 Particulars: higher = more signal.
Experiment [3] in a line: plasmodial surface anion channel blockers, osmotic lysis – cell-based, P. falciparum Indochina, OD700, 1 h, primary screen (AID 1154). The following applies: P. falciparum Indochina infected RBC osmotic lysis, higher = more signal, called active from +8 up or from −8 down.
Experiment [4] in a line: plasmodial surface anion channel blockers, osmotic lysis – cell-based, P. falciparum Indochina, OD700, 2 h, primary screen (AID 1155).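 Further: lysis reports solute entry through the parasite surface anion channel PSAC.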 Particulars: P. falciparum Indochina infected erythrocytes, higher = more signal, called active from +8 up or from −8 down.
Experiment [5] is described as follows: changes in parasitized red cell lysis, either direction – P. falciparum Indochina, OD700, 3 h, PSAC antagonist project, primary screen (AID 1156). The following applies: P. falciparum-infected erythrocytes, osmotic lysis, higher = more signal, called active from +8 up or from −8 down.
Experiment [6] is described as follows: plasmodial surface anion channel blockers, osmotic lysis – cell-based, P. falciparum Indochina, OD700, 18 h, primary screen (AID 1157). Particulars: P. falciparum Indochina infected erythrocytes, osmotic lysis OD700, 18 h; higher = more signal, called active from +8 up or from −8 down.
Experiment [7] is described as follows: S6 kinase pathway phospho-S6 level changes – cell-based, A549, cytoblot, luminescence, serum-stimulated, primary screen (AID 1158).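 Further: serum-stimulated A549 lung adenocarcinoma cells; signal is phosphorylated S6 detected by cytoblot immunostaining with HRP secondary.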 Particulars: 5 h, higher = more signal.
For experiment [8], the target named is NADPH oxidase 2 (Homo sapiens) (UniProt P04839). In words: compounds shifting NOX2 Amplex Red fluorescence – cell-based, HEK293-NOX2, PMA-stimulated, NOX inhibitor project, primary screen (AID 1159). Further: test concentration not given here. The following applies: 45 min, higher = more signal, called active from +8 up or from −8 down.
Chain of NADPH oxidase 2 (Homo sapiens) (P04839 whole entry, looked up): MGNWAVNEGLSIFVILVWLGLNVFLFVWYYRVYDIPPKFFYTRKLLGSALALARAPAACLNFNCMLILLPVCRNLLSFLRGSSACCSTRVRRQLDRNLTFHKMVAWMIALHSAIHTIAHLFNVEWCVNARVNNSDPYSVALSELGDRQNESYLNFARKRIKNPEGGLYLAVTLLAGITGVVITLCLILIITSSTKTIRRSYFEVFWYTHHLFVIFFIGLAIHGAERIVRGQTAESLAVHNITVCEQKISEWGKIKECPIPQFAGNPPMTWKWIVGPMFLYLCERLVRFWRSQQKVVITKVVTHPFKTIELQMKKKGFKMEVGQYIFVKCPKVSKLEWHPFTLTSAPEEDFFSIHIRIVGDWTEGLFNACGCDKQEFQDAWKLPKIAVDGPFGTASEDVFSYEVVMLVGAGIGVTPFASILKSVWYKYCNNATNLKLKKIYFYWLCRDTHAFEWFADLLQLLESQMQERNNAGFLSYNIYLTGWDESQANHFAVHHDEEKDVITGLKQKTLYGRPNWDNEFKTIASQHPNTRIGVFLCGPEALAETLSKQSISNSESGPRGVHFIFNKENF
Experiment [9] concerns the target NADPH oxidase 4 (Homo sapiens) (UniProt Q9NPH5). In words: compounds shifting NOX4 Amplex Red fluorescence – cell-based, HEK293-NOX4, tetracycline-induced, NOX inhibitor project, primary screen (AID 1160). Particulars: HEK293-NOX4, Amplex Red H2O2 fluorescence, 45 min; higher = more signal, called active from +8 up or from −8 down.
The target in experiment [10] is NADPH oxidase 5 (Homo sapiens) (UniProt Q96PH1). In words: compounds shifting NOX5 Amplex Red fluorescence – cell-based, HEK293-NOX5, NOX inhibitor project, primary screen (AID 1161). The following applies: HEK293-NOX5, ionomycin, 45 min, higher = more signal.
Chain of NADPH oxidase 5 (Homo sapiens) (Q96PH1 whole entry, looked up): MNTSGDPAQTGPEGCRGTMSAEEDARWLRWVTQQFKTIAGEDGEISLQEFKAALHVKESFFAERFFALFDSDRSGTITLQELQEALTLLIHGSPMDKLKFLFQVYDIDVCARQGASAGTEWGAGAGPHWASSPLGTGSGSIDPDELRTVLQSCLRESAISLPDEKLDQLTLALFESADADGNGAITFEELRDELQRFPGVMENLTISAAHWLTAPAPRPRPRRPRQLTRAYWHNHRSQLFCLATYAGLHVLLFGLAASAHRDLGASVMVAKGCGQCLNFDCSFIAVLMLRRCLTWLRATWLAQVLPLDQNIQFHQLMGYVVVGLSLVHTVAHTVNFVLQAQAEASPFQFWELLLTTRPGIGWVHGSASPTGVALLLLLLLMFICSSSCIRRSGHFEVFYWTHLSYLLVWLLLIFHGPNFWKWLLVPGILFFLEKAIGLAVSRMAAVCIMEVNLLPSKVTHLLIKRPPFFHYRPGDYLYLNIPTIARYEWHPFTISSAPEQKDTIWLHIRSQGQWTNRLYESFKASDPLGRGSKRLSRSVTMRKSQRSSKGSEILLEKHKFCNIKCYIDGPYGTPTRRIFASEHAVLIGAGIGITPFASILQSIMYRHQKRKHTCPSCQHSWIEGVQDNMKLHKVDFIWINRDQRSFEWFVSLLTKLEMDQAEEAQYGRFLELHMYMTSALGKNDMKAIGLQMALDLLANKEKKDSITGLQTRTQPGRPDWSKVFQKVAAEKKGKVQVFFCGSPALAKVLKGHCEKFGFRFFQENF

Chain of NADPH oxidase 4 (Homo sapiens) (Q9NPH5 whole entry, looked up): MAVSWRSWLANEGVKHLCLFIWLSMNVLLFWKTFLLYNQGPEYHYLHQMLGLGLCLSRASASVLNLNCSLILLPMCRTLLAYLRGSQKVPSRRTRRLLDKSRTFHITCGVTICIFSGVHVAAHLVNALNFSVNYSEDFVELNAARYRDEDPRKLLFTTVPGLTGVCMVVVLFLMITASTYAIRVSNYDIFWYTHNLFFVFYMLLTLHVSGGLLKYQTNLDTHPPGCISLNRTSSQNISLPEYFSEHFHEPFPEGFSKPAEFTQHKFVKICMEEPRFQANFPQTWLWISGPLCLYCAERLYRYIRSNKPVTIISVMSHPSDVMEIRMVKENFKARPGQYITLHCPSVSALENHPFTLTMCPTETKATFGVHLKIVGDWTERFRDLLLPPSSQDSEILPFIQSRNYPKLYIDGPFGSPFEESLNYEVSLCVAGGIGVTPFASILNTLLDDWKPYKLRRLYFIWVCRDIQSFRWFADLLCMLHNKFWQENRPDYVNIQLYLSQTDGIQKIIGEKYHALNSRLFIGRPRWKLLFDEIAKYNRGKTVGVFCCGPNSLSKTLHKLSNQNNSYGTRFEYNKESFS

For the compound `[N-]=[N+]=Nc1ccccc1[C@@H]1OC(c2ccc(OCCCO)cc2)=N[C@]1(Cc1ccccc1)C(=O)NCC(O)CO` (stereo not given in full), the z-score is 0.792 (inactive) in experiment [1]; 31 (active) in experiment [3]; 28 (active) in experiment [4]; 2.32 (inactive) in [5]; 6.87 (inactive) in experiment [6]; -0.0152 in [7]. Moreover, the z-score in experiment [8] is -1.36 (inactive); in [9], 1.07 (inactive); in [10], -0.606. For the same compound, the composite z-score in experiment [2] worked out at 0.665.

In the case of `[N-]=[N+]=NCc1ccccc1C[C@@]1(C(=O)N2CCCCC2)N=C(c2ccc(OCCCO)cc2)O[C@@H]1c1ccccc1`, the z-score is -0.184 (inactive) in experiment [1]; 25.2 (active) in [3]; 14.3 (active) in [4]; 2.13 (inactive) in experiment [5]; 2.51 (inactive) in [6]; 0.893 in experiment [7]. The results for the z-score in [8], in experiment [9] and in experiment [10] were -2.02 (inactive), -0.495 (inactive) and -1.49, respectively. For the same compound, the composite z-score in experiment [2] stood at 0.0323.

For the compound `O=C(NCCCCCNC(=O)/C(Cc1ccccc1)=N/O)OCc1ccccc1`, the z-score in experiment [1] is 2 (inactive); in experiment [3] it was 11 (active); in experiment [4], -0.43 (inactive); in experiment [5], 0.003 (inactive); in experiment [6], -2.25 (inactive); in [7] it was 1.19. The values for the z-score in [8], in experiment [9] and in experiment [10] were 0.53 (inactive), 0.0195 (inactive) and -1.35, respectively. For the same compound, the composite z-score in experiment [2] is -0.696.

As for `CN(C)CCCCNC(=O)[C@@H]1C[C@@H]2C(=O)N[C@@H](Cc3ccccc3)C(=O)N2[C@@H]1c1cccc(OCCO)c1`, the z-score is 2.93 (inactive) in experiment [1]; 7.44 (inactive) in experiment [3]; -0.16 (inactive) in experiment [4]; -1.84 (inactive) in [5]; -1.29 (inactive) in experiment [6]; 0.602 in [7]. Further, the z-score is 0.767 (inactive) in experiment [8], 0.74 (inactive) in [9] and 1.55 in [10]. Moreover, the composite z-score in experiment [2] came to 0.243.

As for `CCCCCCc1nc(-c2cc(C)c(OC)c(C)c2)c(C)c2c1[Si](C(C)C)(C(C)C)OC2`, the z-score in experiment [1] was 0.03 (inactive); in experiment [3] it was 1.53 (inactive); in experiment [4] it was -0.314 (inactive); in experiment [5], 1.02 (inactive); in [6] it was -0.348 (inactive); in [7], 1.94. Besides, the z-score in experiment [8] was -2.5 (inactive); in experiment [9], 0.626 (inactive); in experiment [10] it was -2.23. In addition, the composite z-score in experiment [2] amounted to 0.0056.

`Cn1cccc1C(O)C1C=CC2C(=O)NC(=O)C2N1Nc1ccc(Cl)cc1Cl` (stereo not given): the z-score in [1] is -3.18 (inactive); in experiment [3], 2.16 (inactive); in experiment [4], 1.35 (inactive); in [5], 0.304 (inactive); in experiment [6], 1.07 (inactive); in experiment [7], -1.42. Further, the results for the z-score in [8], in [9] and in experiment [10] were -0.663 (inactive), -3.85 (inactive) and -2.71, respectively. The compound further registered a composite z-score in [2] of 0.0981.

In the case of `COCCOC(=O)N1C(=O)[C@@]2(c3cc(C#CC4=CCCCC4)ccc31)[C@H](c1ccc(O)cc1)N1[C@H](c3ccccc3)[C@H](c3ccccc3)OC(=O)[C@H]1[C@@H]2C(=O)N1CCN(c2ncccn2)CC1`, the z-score in experiment [1] is -0.202 (inactive); in experiment [3] it was -0.0088 (inactive); in experiment [4], 0.18 (inactive); in experiment [5] it was 0.299 (inactive); in [6] it was 0.0164 (inactive); in experiment [7], -0.229. In addition, the z-score in experiment [8] was 0.347 (inactive); in [9], -0.0204 (inactive); in [10], 0.715. For the same compound, in [2], the composite z-score was -0.183.

In the case of `CCOC(=O)C[C@H]1[C@H](OC(=O)c2ccccc2-c2ccccc2)[C@@H](NC(=O)C2CCCCC2)c2cc(OCCCO)ccc2N1C(=O)Cc1ccc(OC)cc1`, the z-score in experiment [1] was -1.13 (inactive); in experiment [3], 1.1 (inactive); in experiment [4] it was 0.664 (inactive); in experiment [5], 0.125 (inactive); in [6], 0.256 (inactive); in experiment [7] it was -0.434. Moreover, the z-score was 0.0588 (inactive) in [8], 0.979 (inactive) in [9] and 0.103 in [10]. The compound further displayed a composite z-score in [2] of -0.0547.

With `O=C1C[C@@](C(=O)NCCN2CCOCC2)(c2ccc([N+](=O)[O-])cc2)[C@@H](c2ccc(CO)cc2I)N1C1CCCCC1`, the z-score in [1] was 0.82 (inactive); in experiment [3] it was 15.3 (active); in [4] it was 1.59 (inactive); in [5], 2.94 (inactive); in experiment [6], -0.168 (inactive); in [7], 0.452. Moreover, the z-score in experiment [8] is 2.1 (inactive); in experiment [9] it was -1.09 (inactive); in [10] it was -1.5. For the same compound, the composite z-score in experiment [2] worked out at 0.0688.

On to `CN(C)CCCNC(=O)[C@@]1(C)c2ccccc2C(=O)N(Cc2ccccc2)[C@H]1c1ccc(CO)cc1`, for which the z-score in experiment [1] was -0.074 (inactive); in [3], 2.17 (inactive); in [4], 0.426 (inactive); in experiment [5] it was 1.32 (inactive); in experiment [6], 0.377 (inactive); in experiment [7] it was -0.142. The z-score in experiment [8] is 0.42 (inactive); in [9], -1.25 (inactive); in experiment [10], 0.6. This compound had a composite z-score in experiment [2] of -0.146.

Take `O=C1O[C@H](c2ccccc2)[C@H](c2ccccc2)N2[C@H]1[C@@H](C(=O)Nc1nc3ccccc3s1)[C@]1(C(=O)Nc3ccc(C#CC4(O)CCCCCC4)cc31)[C@H]2c1ccccc1OCCO`: the z-score in experiment [1] is -0.569 (inactive); in experiment [3] it was 2.83 (inactive); in [4], 3.35 (inactive); in experiment [5], 0.602 (inactive); in experiment [6], 1.56 (inactive); in experiment [7], 0.164. For the same compound, the values for the z-score in experiment [8], in [9] and in experiment [10] were 1.29 (inactive), 0.578 (inactive) and 1.5, respectively. The compound also registered a composite z-score in experiment [2] of 0.966.

Regarding `CC(C)C(=C=CC[C@H](O)c1cccc(OCCO)c1)C[C@H](O)c1cc(Cl)cc(Cl)c1O`, the z-score in [1] is 0.321 (inactive); in [3] it was 14.5 (active); in experiment [4] it was 2.25 (inactive); in experiment [5] it was 0.667 (inactive); in experiment [6], 0.847 (inactive); in [7], 1.53. For the same compound, the z-score in experiment [8] was -1.01 (inactive); in experiment [9], -0.881 (inactive); in experiment [10], -1.83. Besides, in experiment [2], the composite z-score was 0.0999.

On to `CCOC(=O)C[C@H]1[C@H](OC(=O)Cc2ccc3c(c2)OCO3)[C@@H](NC(=O)Cc2ccc(OC)cc2)c2cc(OCCCO)ccc2N1C(=O)c1ccc2ccccc2n1`, for which the z-score was 2.96 (inactive) in experiment [1]; 3.63 (inactive) in experiment [3]; -0.486 (inactive) in experiment [4]; -1.03 (inactive) in [5]; -1.01 (inactive) in [6]; 1.29 in [7]. Also, the z-score in experiment [8] is -1.03 (inactive); in experiment [9] it was 1.04 (inactive); in [10] it was 1.05. Moreover, in [2], the composite z-score worked out at 0.0889.
